Assay results as given in ChEMBL document CHEMBL1961873, “Compounds: GSK PKIS; Assays: Nanosyn kinase panel” (2012).

How the values were obtained:
[1] = target: T1, Aurora kinase A (Homo sapiens) (UniProt O14965); settings: at 1 µM;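 further: values are mean percent inhibition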
T1 sequence (whole entry): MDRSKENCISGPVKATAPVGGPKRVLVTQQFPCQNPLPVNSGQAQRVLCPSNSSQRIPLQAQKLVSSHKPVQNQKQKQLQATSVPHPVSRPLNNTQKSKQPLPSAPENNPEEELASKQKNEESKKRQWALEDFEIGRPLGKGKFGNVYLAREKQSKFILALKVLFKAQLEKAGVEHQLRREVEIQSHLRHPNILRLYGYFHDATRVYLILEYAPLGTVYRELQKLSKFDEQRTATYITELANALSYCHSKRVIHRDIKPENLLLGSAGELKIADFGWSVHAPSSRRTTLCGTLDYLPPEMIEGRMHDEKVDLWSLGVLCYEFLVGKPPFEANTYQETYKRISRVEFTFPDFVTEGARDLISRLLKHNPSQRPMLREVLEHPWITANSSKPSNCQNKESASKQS

[2] = target: Aurora kinase B (Homo sapiens) (UniProt Q96GD4); settings: at 0.1 µM
Aurora kinase B (Homo sapiens), sequence (Q96GD4 whole entry): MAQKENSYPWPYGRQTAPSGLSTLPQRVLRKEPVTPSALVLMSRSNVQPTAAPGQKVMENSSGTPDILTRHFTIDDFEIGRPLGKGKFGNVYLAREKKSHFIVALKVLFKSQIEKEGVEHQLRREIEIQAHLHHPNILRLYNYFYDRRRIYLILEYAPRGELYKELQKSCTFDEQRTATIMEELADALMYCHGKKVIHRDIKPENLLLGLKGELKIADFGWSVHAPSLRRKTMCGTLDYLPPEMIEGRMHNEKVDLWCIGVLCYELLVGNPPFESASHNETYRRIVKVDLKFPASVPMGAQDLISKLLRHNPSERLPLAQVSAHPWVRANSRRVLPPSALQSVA

[3] = target: Aurora kinase B (Homo sapiens) (UniProt Q96GD4); settings: at 1 µM
[4] = target: T2, Aurora kinase C (Homo sapiens) (UniProt Q9UQB9); settings: at 0.1 µM
T2 sequence (whole entry): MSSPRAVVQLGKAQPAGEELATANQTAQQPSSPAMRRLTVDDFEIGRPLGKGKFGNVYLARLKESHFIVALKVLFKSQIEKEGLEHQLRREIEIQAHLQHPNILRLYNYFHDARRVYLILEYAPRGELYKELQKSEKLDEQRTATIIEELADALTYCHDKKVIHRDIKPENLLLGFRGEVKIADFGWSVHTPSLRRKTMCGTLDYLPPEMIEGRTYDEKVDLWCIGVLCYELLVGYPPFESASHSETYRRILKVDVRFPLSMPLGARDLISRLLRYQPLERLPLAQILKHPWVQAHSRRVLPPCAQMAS

[5] = target: T2, Aurora kinase C (Homo sapiens); settings: at 1 µM
[6] = target: Serine/threonine-protein kinase 10 (Homo sapiens) (UniProt O94804); settings: at 0.1 µM
Serine/threonine-protein kinase 10 (Homo sapiens), sequence (O94804 whole entry, looked up): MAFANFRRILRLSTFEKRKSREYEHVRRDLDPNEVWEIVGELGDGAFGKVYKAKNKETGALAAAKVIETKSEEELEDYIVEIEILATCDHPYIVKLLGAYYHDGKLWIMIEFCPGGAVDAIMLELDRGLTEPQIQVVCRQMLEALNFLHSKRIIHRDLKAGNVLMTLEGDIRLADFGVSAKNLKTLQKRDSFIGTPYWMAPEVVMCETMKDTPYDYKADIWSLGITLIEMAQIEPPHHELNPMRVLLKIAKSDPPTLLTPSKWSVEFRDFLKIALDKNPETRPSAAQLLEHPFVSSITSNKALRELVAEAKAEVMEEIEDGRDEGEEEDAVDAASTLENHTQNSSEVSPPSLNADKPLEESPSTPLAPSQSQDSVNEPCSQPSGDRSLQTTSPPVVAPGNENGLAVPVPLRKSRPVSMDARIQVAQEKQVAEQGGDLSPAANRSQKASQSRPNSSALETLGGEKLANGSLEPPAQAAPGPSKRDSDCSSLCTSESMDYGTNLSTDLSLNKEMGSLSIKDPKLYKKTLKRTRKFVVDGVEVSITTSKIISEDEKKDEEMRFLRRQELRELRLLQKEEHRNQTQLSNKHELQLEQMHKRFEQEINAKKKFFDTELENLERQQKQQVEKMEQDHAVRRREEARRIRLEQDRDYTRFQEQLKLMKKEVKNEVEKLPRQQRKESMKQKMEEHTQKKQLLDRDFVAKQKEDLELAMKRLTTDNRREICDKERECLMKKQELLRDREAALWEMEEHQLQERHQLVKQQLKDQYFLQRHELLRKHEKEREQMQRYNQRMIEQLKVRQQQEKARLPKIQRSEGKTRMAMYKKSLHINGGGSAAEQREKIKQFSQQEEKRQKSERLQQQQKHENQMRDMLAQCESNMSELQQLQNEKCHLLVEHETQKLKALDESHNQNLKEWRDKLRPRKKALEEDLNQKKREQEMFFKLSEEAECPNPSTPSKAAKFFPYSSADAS

[7] = target: Serine/threonine-protein kinase 10 (Homo sapiens) (UniProt O94804); settings: at 1 µM
[8] = target: T3, Mitogen-activated protein kinase kinase kinase kinase 2 (Homo sapiens) (UniProt Q12851); settings: at 0.1 µM
T3 sequence (whole entry): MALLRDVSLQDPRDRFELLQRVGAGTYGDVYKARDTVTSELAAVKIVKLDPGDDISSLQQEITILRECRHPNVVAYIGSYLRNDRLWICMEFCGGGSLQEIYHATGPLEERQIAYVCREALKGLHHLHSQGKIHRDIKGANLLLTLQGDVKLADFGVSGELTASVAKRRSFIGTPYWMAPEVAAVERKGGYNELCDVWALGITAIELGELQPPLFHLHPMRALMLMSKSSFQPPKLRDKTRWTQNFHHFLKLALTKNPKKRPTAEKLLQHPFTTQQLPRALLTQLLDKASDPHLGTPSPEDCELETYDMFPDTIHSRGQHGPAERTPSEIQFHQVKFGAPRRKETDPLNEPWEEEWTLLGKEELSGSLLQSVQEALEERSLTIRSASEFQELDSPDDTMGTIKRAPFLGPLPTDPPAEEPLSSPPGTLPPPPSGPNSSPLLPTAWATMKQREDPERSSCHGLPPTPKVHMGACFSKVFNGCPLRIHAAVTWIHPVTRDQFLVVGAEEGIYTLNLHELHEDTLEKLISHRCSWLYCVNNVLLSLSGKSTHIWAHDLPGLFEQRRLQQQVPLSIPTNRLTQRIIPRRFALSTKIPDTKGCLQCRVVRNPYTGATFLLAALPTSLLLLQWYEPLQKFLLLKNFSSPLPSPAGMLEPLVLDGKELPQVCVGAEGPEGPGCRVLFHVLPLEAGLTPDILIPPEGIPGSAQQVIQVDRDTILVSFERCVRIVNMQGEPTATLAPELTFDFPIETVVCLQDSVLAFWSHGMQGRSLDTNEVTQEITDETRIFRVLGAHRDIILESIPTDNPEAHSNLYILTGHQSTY

[9] = target: T3, Mitogen-activated protein kinase kinase kinase kinase 2 (Homo sapiens); settings: at 1 µM
[10] = target: Mitogen-activated protein kinase kinase kinase kinase 4 (Homo sapiens) (UniProt O95819); settings: at 0.1 µM
Mitogen-activated protein kinase kinase kinase kinase 4 (Homo sapiens), sequence (O95819 2-1239 limits assumed): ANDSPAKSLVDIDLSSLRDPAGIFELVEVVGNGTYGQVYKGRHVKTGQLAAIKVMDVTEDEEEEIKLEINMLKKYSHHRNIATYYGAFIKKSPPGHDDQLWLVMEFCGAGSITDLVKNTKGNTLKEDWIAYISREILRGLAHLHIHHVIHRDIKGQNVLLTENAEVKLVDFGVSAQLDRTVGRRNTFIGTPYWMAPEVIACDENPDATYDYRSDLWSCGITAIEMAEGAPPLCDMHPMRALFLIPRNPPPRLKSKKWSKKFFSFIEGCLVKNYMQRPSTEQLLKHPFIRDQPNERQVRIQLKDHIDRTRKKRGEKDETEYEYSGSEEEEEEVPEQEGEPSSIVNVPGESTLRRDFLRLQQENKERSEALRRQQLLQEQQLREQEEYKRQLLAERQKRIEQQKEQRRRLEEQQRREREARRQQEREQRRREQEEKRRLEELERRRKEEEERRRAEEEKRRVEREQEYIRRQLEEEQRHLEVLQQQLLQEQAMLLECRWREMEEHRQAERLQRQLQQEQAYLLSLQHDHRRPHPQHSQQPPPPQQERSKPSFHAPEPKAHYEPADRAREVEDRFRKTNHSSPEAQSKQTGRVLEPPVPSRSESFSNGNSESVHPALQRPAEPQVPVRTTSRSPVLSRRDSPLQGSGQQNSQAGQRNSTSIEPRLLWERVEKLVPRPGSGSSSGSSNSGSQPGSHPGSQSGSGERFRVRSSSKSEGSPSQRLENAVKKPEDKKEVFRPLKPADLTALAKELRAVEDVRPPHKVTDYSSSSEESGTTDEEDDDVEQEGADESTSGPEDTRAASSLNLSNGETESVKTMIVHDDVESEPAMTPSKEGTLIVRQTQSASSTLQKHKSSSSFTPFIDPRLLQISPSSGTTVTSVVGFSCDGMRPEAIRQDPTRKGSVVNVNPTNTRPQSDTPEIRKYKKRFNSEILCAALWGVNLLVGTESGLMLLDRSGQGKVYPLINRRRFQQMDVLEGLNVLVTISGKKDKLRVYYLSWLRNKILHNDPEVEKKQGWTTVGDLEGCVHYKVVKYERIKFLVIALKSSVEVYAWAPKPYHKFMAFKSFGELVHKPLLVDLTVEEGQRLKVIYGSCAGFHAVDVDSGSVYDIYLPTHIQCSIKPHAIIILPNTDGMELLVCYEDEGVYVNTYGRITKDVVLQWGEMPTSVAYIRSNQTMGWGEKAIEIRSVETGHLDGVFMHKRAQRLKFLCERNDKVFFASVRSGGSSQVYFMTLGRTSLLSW

[11] = target: Mitogen-activated protein kinase kinase kinase kinase 4 (Homo sapiens) (UniProt O95819); settings: at 1 µM
[12] = target: Dual specificity mitogen-activated protein kinase kinase 1 (Homo sapiens) (UniProt Q02750); settings: at 0.1 µM
Dual specificity mitogen-activated protein kinase kinase 1 (Homo sapiens), sequence (Q02750 whole entry): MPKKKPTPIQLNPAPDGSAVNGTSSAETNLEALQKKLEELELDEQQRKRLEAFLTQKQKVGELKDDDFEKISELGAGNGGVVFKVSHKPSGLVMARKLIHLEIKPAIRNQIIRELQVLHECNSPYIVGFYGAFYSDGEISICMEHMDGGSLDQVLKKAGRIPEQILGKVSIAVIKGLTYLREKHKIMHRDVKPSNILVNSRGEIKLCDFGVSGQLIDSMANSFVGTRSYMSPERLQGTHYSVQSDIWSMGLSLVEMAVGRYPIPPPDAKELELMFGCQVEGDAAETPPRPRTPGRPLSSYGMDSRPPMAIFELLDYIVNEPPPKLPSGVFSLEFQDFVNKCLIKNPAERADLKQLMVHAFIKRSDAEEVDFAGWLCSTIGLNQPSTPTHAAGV

[13] = target: Dual specificity mitogen-activated protein kinase kinase 1 (Homo sapiens) (UniProt Q02750); settings: at 1 µM
[14] = target: Misshapen-like kinase 1 (Homo sapiens) (UniProt Q8N4C8); settings: at 0.1 µM
Misshapen-like kinase 1 (Homo sapiens), sequence (Q8N4C8 whole entry, looked up): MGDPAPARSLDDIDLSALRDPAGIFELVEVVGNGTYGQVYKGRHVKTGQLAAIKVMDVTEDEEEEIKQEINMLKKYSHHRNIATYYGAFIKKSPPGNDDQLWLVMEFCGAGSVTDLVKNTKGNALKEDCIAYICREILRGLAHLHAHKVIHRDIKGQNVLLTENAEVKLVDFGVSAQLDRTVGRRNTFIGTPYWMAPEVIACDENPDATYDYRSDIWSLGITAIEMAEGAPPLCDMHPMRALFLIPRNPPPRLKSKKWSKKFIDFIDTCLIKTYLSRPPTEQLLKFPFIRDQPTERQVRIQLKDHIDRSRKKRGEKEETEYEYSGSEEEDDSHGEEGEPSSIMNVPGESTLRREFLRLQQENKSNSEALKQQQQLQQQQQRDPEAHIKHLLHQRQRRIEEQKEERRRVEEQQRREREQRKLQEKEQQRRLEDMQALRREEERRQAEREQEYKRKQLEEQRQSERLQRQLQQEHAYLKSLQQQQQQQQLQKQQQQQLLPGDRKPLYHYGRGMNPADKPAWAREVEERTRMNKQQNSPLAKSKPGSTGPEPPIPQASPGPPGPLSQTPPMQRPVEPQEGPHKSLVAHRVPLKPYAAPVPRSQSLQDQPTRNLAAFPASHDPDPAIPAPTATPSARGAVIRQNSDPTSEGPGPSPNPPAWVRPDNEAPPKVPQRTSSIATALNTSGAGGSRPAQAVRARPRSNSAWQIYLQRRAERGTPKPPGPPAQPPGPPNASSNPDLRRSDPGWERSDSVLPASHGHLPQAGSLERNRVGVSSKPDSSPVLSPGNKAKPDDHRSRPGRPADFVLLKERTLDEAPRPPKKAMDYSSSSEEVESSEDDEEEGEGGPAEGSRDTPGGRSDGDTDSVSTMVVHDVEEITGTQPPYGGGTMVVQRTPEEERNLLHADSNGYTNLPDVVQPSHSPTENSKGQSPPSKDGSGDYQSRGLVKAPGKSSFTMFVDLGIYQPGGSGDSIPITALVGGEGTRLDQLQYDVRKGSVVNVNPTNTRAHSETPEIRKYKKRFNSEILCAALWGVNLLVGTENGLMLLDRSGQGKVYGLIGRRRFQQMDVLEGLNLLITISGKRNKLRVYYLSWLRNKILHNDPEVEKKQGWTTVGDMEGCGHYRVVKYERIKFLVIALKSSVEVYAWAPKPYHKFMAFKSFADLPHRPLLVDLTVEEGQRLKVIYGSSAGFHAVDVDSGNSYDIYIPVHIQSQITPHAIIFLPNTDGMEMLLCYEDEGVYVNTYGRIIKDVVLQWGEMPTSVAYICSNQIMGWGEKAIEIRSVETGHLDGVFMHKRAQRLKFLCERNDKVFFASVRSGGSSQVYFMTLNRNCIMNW

[15] = target: Misshapen-like kinase 1 (Homo sapiens) (UniProt Q8N4C8); settings: at 1 µM
[16] = target: T4, Serine/threonine-protein kinase 4 (Homo sapiens) (UniProt Q13043); settings: at 0.1 µM
T4 sequence (whole entry): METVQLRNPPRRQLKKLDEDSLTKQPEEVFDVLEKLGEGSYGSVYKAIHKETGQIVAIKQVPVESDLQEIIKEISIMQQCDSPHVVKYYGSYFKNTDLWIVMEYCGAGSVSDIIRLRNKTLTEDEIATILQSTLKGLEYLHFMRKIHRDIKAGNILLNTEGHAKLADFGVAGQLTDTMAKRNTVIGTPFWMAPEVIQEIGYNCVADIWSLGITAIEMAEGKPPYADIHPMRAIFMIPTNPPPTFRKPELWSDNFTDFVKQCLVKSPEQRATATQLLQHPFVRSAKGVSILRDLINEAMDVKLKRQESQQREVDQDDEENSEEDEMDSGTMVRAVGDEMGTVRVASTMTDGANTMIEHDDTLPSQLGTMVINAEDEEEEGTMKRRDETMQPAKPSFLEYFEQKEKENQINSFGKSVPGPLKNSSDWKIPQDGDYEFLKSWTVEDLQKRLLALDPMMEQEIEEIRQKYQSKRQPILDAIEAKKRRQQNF

[17] = target: T4, Serine/threonine-protein kinase 4 (Homo sapiens); settings: at 1 µM
[18] = target: T5, Serine/threonine-protein kinase 3 (Homo sapiens) (UniProt Q13188); settings: at 0.1 µM
T5 sequence (whole entry): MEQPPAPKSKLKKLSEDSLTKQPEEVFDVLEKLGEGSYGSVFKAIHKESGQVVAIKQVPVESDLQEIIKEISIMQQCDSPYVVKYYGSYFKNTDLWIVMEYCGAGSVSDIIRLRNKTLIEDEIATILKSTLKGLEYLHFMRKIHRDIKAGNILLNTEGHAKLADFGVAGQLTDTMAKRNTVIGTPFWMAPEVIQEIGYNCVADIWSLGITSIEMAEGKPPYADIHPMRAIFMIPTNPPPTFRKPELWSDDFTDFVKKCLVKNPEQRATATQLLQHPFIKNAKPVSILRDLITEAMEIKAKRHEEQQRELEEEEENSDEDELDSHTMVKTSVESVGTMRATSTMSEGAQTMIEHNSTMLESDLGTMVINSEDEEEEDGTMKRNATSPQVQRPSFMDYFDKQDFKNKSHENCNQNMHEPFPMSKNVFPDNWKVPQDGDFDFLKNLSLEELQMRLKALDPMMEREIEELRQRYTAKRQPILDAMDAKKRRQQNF

[19] = target: T5, Serine/threonine-protein kinase 3 (Homo sapiens); settings: at 1 µM
[20] = target: Serine/threonine-protein kinase 26 (Homo sapiens) (UniProt Q9P289); settings: at 0.1 µM
Serine/threonine-protein kinase 26 (Homo sapiens), sequence (Q9P289 2-416 limits assumed): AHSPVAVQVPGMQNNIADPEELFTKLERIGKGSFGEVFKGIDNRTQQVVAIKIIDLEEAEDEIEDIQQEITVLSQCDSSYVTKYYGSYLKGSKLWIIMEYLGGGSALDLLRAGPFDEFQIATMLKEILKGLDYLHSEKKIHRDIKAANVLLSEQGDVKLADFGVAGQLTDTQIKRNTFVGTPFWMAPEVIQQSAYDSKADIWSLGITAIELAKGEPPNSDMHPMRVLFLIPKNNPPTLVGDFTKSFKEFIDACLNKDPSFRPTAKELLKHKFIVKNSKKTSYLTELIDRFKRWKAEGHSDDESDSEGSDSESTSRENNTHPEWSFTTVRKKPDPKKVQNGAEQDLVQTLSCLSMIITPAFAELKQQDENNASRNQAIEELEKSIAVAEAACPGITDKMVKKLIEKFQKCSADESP

Row | SMILES | inhibition [1] [%] | inhibition [2] [%] | inhibition [3] [%] | inhibition [4] [%] | inhibition [5] [%] | inhibition [6] [%] | inhibition [7] [%] | inhibition [8] [%] | inhibition [9] [%] | inhibition [10] [%] | inhibition [11] [%] | inhibition [12] [%] | inhibition [13] [%] | inhibition [14] [%] | inhibition [15] [%] | inhibition [16] [%] | inhibition [17] [%] | inhibition [18] [%] | inhibition [19] [%] | inhibition [20] [%]
1 | COc1cc(/C=N/Nc2ncnc3c2cnn3C(C)C)ccc1O | 37.7 | 3.34 | 15.5 | 1.77 | 13.8 | 3 | 21.7 | 2.5 | 9.5 | 7.32 | 21.4 | 2.16 | 1.21 | 6.6 | 19.1 | 1.8 | 7.78 | 1.29 | 8.02 | 0.35
2 | C[C@@H](Oc1cc(-n2cnc3ccc(OCC4CCN(C)CC4)cc32)sc1C(N)=O)c1ccccc1C(F)(F)F | -0.47 | -2.46 | 2.14 | -1.94 | 0.8 | 64.5 | 90.5 | 1.86 | 12.1 | -0.3 | 1.19 | -0.27 | 0.01 | 0.08 | 0.43 | 29.1 | 74.7 | 11.4 | 56.7 | 
3 | C[C@@H](Oc1cc(-n2cnc3ccc(OC[C@@H](O)CO)cc32)sc1C(N)=O)c1ccccc1Cl | 2.13 | 0.7 | 1.36 | -1.38 | -2.42 | 48.1 | 85.7 | 3.67 | 16.4 | -0.19 | 4.28 | -0.54 | 0.3 | -1.25 | 2.89 | 3.22 | 34.1 | 2.75 | 25.7 | -0.27
4 | Cc1ccc(Nc2ccnc(Nc3cccc(C(N)=O)c3)n2)cc1O | 73.4 | 6.44 | 42.6 | 8.25 | 85.4 | 7.05 | 38.9 | 2.07 | 8.97 | 6.53 | 28.9 | 4.22 | 4.94 | 6.27 | 22 | 5.18 | 12.2 | 4.59 | 10.1 | 0.27
5 | Cc1ccc(NC(=O)CC2CC2)cc1-c1ccc(C(=O)NCC2CC2)cc1 | 8.68 | 0.07 | 6.1 | 1.19 | -2.19 | 3.11 | 8.8 | 0.05 | 3.42 | 2.06 | 9.33 | 3.69 | 2.73 | 2.74 | 5.47 | 5.3 | 8.01 | 4.49 | 5.72 | 0.36
6 | CN(C)c1cc2c(Nc3ccc4c(cnn4Cc4ccccc4)c3)ncnc2cn1 | 12.8 | -0.85 | 8.49 | 2.76 | 27.6 | 6.27 | 13.9 | 0.85 | 0.49 | 2.93 | 6.51 | 3.44 | 2.77 | 3.28 | 4.78 | 3.03 | 1.68 | 4.54 | 2.67 | -1.9
7 | Cc1ccc2c(-c3ccnc(Nc4ccc5c(c4)OCCO5)n3)c(-c3ccc(C(F)(F)F)cc3)nn2n1 | 0.25 | -0.46 | -2.36 | 0.45 | 1.78 | 3.03 | 5.81 | 1.07 | 2.41 | 0.41 | -0.58 | 1.89 | 1.58 | 0.81 | -1.31 | 0.92 | 3.55 | 0.03 | 2.76 | 1.07
8 | CCOc1nccc2c1nc(-c1nonc1N)n2CC | 8.92 | 5.61 | 8.46 | 2.28 | -5.69 | 11.5 | 19.9 | 5.01 | 10.6 | 3.98 | 14.3 | 3.44 | 3.14 | 5.33 | 13.8 | 12.1 | 22.7 | 11.4 | 21.8 | 0.4
9 | Cc1ccc(O)cc1Nc1ccnc2ccc(S(C)(=O)=O)cc12 | 6.17 | 2.16 | 5.99 | 0.93 | -0.69 | 8.9 | 36.7 | 5.18 | 31 | 8.02 | 35.1 | 7.84 | 8.37 | 10.4 | 30.5 | 4.65 | 8.35 | 5.45 | 8.06 | -0.99
10 | N#Cc1cccc(Nc2nccc(-c3cnn4ncccc34)n2)c1 | 74.5 | 19.3 | 64 | 18.5 | 96.7 | 5.05 | 15.8 | 11 | 45.8 | 19.3 | 64.3 | 19.5 | 63 | 16.6 | 53.4 | 8.96 | 27.6 | 7.72 | 24.4 | -0.39
11 | CCCN1CCCC(c2ccc(Nc3nc(Nc4cc(F)ccc4C(N)=O)c4cc[nH]c4n3)c(OC)c2)C1 (centres undefined) | 7.44 | -0.78 | 3.45 | -0.09 | 5.81 | 7.27 | 24.8 | 9.87 | 48.9 | 38.3 | 80.8 | 9.59 | 33.4 | 28.3 | 71.7 | 10.2 | 41 | 6.09 | 10.6 | -1.66
12 | N#Cc1c(NC(=O)c2ccccc2F)sc2c1CCCC2 | -2.59 | -1.47 | 0.26 | -2 | 0.91 | -0.59 | 4.2 | 1.34 | 2.61 | -1.47 | -0.82 | 0.34 | -0.71 | -1.75 | -2.13 | -0.37 | 3.02 | -3.35 | 1.41 | -0.08
13 | COc1cc2ncn(-c3cc(OCc4ccccc4S(C)(=O)=O)c(C#N)s3)c2cc1OC | 77.2 | 28.2 | 73.6 | 17.7 | 93.8 | 35.5 | 71.7 | 8.65 | 41.3 | 57.5 | 90.5 | 3.78 | 7.23 | 43.7 | 83.5 | 22.3 | 66.4 | 17.3 | 51.5 | -1.33
14 | ON=C1CCc2cc(-c3nc(C4CCNCC4)[nH]c3-c3ccncc3)ccc21 | 2.73 | 0.1 | 3.15 | -0.7 | 10.1 | 19.7 | 63.6 | 1.74 | 4.29 | 3.95 | 21.5 | 0.2 | 2.1 | 4.01 | 18.4 | 2.4 | 3.87 | 1.63 | 2.8 | 0.5
15 | NC(=O)c1cccc(Nc2nccc(Nc3cccc(F)c3)n2)c1 | 65.5 | 12.6 | 49.3 | 25.6 | 85.2 | -0.14 | 12.3 | 0.98 | 14.1 | 8.77 | 44.9 | -0.23 | 1.42 | 6.07 | 33.3 | 0.59 | 12.2 | 1.63 | 6.4 | -0.81
16 | c1ccc(Cc2nc3ccc(Nc4ncnc5ccccc45)cc3[nH]2)cc1 | 11.6 | 5.89 | 11 | 4.08 | 7.02 | 4.04 | 8.14 | 0.75 | 6.22 | 4.28 | 10 | 2.72 | 2.98 | 4.23 | 9.55 | 4.48 | 8.56 | 5.09 | 8.29 | -0.58
